The nature of experiment [1]: Quantitative High-Throughput drug screen in 47 multiple myeloma cell lines against the NCATS MIPE library collection: KHM11_PLB cell viability assay (AID 1918962). Also: nearly all actives have a fitted effect of over 35% in size. The method, boiled down:
(§1)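 Inhibition of cell viability is measured here. Each line was plated at 500 cells per well, treated with MIPE 4.0 drugs, kept 48 hours at 37C, then assayed for ATP content by CellTiter-Glo luminescence.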

The nature of experiment [2]: Quantitative High-Throughput drug screen in 47 multiple myeloma cell lines against the NCATS MIPE library collection: JIM3_ECACC cell viability assay (AID 1918963; also: nearly all actives have a fitted effect of over 35% in size). The method in brief:
as §1

The nature of experiment [3]: Quantitative High-Throughput drug screen in 47 multiple myeloma cell lines against the NCATS MIPE library collection: H1112_PLB cell viability assay (AID 1918967; also: nearly all actives have a fitted effect of over 30% in size). The method, boiled down: as §1
Experiment [4] is described as follows: Quantitative High-Throughput drug screen in 47 multiple myeloma cell lines against the NCATS MIPE library collection: Karpas25_ECACC cell viability assay (AID 1918968; also: nearly all actives have a fitted effect of over 35% in size). The method in brief: as §1
The nature of experiment [5]: Quantitative High-Throughput drug screen in 47 multiple myeloma cell lines against the NCATS MIPE library collection: JIM1_ECACC cell viability assay (AID 1918964). The method in brief:
as §1

A short description of experiment [6]: Quantitative High-Throughput drug screen in 47 multiple myeloma cell lines against the NCATS MIPE library collection: KMS27_JCRB cell viability assay (AID 1918970). Also: nearly all actives have a fitted effect of over 30% in size. The method, boiled down:
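KMS27_JCRB myeloma cells, 500 per well, exposed 48 h at 37 C, 5% CO2 to MIPE 4.0 compounds. Viability from ATP by CellTiter-Glo luminescence, normalized to DMSO (100%) and medium-only (0%) wells.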

Experiment [7] in a line: Quantitative High-Throughput drug screen in 47 multiple myeloma cell lines against the NCATS MIPE library collection: INA6_PLB cell viability assay (AID 1918965; also: nearly all actives have a fitted effect of over 55% in size). The method in brief: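 qHTS of the MIPE 4.0 collection: 500 myeloma cells/well, 48 h drug exposure at 37C in 5% CO2, then CellTiter-Glo for 5 min at room temperature before luminescence reading.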
The nature of experiment [8]: Quantitative High-Throughput drug screen in 47 multiple myeloma cell lines against the NCATS MIPE library collection: JJN3_DSMZ cell viability assay (AID 1918966; also: nearly all actives have a fitted effect of over 50% in size). The method in brief:
as §1

Here are results for 24 compounds from PubChem BioAssay (NCATS).

Results filed as inconclusive are left out. Calls of active or inactive are those of the source. Calls follow the shape of the dose curve; as a rule, active = well fitted curve in the direction sought with a large enough effect; inconclusive = small, poorly fitted or top-dose-only effect, or another doubt; inactive = no such curve, though single readings can be large; an effect the other way counts as inactive or inconclusive.
Potency is read from the fitted curve at half-maximal effect.

Turning to `CC(C)NCC(O)COc1ccc(COCCOC(C)C)cc1` (stereo not given), the Potency result in experiment [1], in experiment [2], in experiment [3] and in experiment [4] was “inactive” in each case.
As for `CCCC(CCC)C(=O)O`, the Potency result in experiment [1], in experiment [5] and in experiment [6] was “inactive” each time.
On to `COc1cccc2cc(-c3nc(C4CCC(C(=O)O)CC4)n4ncnc(N)c34)[nH]c12` (stereo not given), for which the Potency in experiment [1] was 0.118 µM (active); in experiment [7] it was 1.48 µM (active); in experiment [8] it was 1.05 µM (active); in experiment [3] it was 5.9 µM (active); in experiment [4], 0.662 µM (active).
As to `N#CC[C@H](C1CCCC1)n1cc(-c2ncnc3[nH]ccc23)cn1`, the Potency in experiment [2] is 6.62 µM (active); in experiment [7], 0.372 µM (active); in experiment [8] it was 5.26 µM (active). Besides, the Potency entry in experiment [3] is “inactive”.
Take `Cc1ccc(N(CC2=NCCN2)c2cccc(O)c2)cc1`: the Potency result in experiment [1] was “inactive”. For the same compound, the Potency was 13.2 µM (active) in experiment [7], 26.4 µM (active) in experiment [3] and 4.69 µM (active) in experiment [4].
Regarding `COc1cc(Oc2ccnc3cc(OC)c(OC)cc23)ccc1NC(=O)NC(C)c1nccs1` (stereo not given), the Potency in experiment [2] was 20.9 µM (active); in experiment [5], 0.105 µM (active); in experiment [4], 23.5 µM (active); in experiment [6], 5.9 µM (active).
As for `NCCc1ccc(O)c(O)c1`, the Potency entry in experiment [1] and in experiment [3] was “inactive” throughout. In addition, the Potency was 18.7 µM (active) in experiment [2], 20.9 µM (active) in experiment [8], 14.8 µM (active) in experiment [4] and 16.6 µM (active) in experiment [6].
Take `CCOc1cc(C(=O)Nc2ccc(Cl)c(-c3nc4ccccc4[nH]3)c2)cc(OCC)c1OCC`: the Potency in experiment [1] is 1.18 µM (active); in experiment [4], 10.5 µM (active).
As for `CCC(C)N(C)C(=O)c1cc2ccccc2c(-c2ccccc2Cl)n1` (stereo not given), the Potency entry in experiment [1], in experiment [7] and in experiment [3] was “inactive” each time.
For `NC(=O)C1CCCc2c1[nH]c1ccc(Cl)cc21` (stereo not given), the Potency in experiment [1] is 14.8 µM (active). Moreover, the Potency entry in experiment [2], in experiment [3] and in experiment [4] was “inactive” throughout.
Consider `CNC(=O)c1ccc(N2C(=S)N(c3ccc(C#N)c(C(F)(F)F)c3)C(=O)C2(C)C)cc1F`, for which the Potency entry in experiment [1], in experiment [2] and in experiment [3] was “inactive” in each case. Moreover, the Potency in experiment [4] is 18.7 µM (active).
Take `Clc1cccc(Cl)c1NC1=NCCN1`: the Potency result in experiment [1], in experiment [2], in experiment [3] and in experiment [4] was “inactive” each time.
As to `CCCCCCCc1ccc(CCc2cccc(O)c2C(=O)O)cc1`, the Potency in experiment [2] and in experiment [4] was 20.9 µM (active) in each case. Moreover, the Potency entry in experiment [5] was “inactive”.
In the case of `CNC(=O)c1ccc(C)c(-n2c(C)cc(OCc3ccc(F)cc3F)c(Br)c2=O)c1`, the Potency was 16.6 µM (active) in experiment [2], 23.5 µM (active) in experiment [5], 7.43 µM (active) in experiment [3] and 8.33 µM (active) in experiment [4].
In the case of `Cc1cnc(NC(=O)C2=C(O)c3ccccc3S(=O)(=O)N2C)s1`, the Potency entry in experiment [2], in experiment [5], in experiment [8], in experiment [3] and in experiment [4] was “inactive” in each case.
For the compound `OCCn1cc(-c2cnc3nnn(Cc4ccc5ncccc5c4)c3n2)cn1`, the Potency entry in experiment [2], in experiment [5], in experiment [7], in experiment [3] and in experiment [6] was “inactive” in each case. For the same compound, the Potency in experiment [4] was 14.8 µM (active).
Take `COc1ccc2nc(S(=O)Cc3ncc(C)c(OC)c3C)[nH]c2c1` (stereo not given): the Potency result in experiment [2] and in experiment [4] was “inactive” in each case.
Consider `Nc1nccc(-c2ccc3noc(-c4ccc(Cl)cc4)c3c2)n1`, for which the Potency result in experiment [3] and in experiment [4] was “inactive” in each case.
Take `COc1cc(Nc2ncc3c(n2)-c2ccc(Cl)cc2C(c2c(F)cccc2OC)=NC3)ccc1C(=O)O`: the Potency entry in experiment [8] and in experiment [3] was “inactive” throughout.
Take `CN(C)C(=O)c1ccc(S(=O)(=O)c2ccc(NC(=O)[C@@](C)(O)C(F)(F)F)c(Cl)c2)cc1`: the Potency in experiment [4] is 3.72 µM (active); in experiment [6], 14.8 µM (active).
Turning to `c1ccc([C@H]2CN3CCSC3=N2)cc1`, the Potency result in experiment [2] and in experiment [4] was “inactive” each time.
Turning to `Nc1nc2[nH]cc(CCc3ccc(C(=O)N[C@@H](CCC(=O)O)C(=O)O)cc3)c2c(=O)[nH]1`, the Potency in experiment [2] was 0.833 µM (active); in experiment [8], 9.35 µM (active); in experiment [3] it was 6.62 µM (active). Further, in experiment [4], the Potency entry was “inactive”.
As for `Cc1c(C)c2c(c(C)c1O)CCC(C)(COc1ccc(CC3SC(=O)NC3=O)cc1)O2` (stereo not given), the Potency result in experiment [8] and in experiment [3] was “inactive” throughout.
As to `CCCn1c(=O)c2[nH]c(C34CC5CC3C[C@@H](C5)C4)nc2n(CCC)c1=O`, the Potency entry in experiment [2], in experiment [3] and in experiment [4] was “inactive” throughout. The Potency in experiment [8] was 13.2 µM (active).
